# Data published in PubChem BioAssay (NCATS).
# Inconclusive results are not listed. A call without a number means that no potency is given here. Activity calls are given as the source filed them. Unless noted, calls follow the shape of the dose curve; as a rule, active = well fitted curve in the direction sought with a large enough effect; inconclusive = small, poorly fitted or top-dose-only effect, or another doubt; inactive = no such curve, though single readings can be large; an effect the other way counts as inactive or inconclusive.
# What was measured:
# [1] = target: Chromobox protein homolog 1 (Homo sapiens) (UniProt P83916); assay: qHTS Validation Assay for Inhibitors of HP1-beta Chromodomain Interactions with Methylated Histone Tails (AID 488953);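 also: loss of AlphaScreen luminescence from HP1-beta binding biotinylated H3K9me3 peptide; series mostly up to about 110 µM; nearly all actives have a fitted effect of over 50% in size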
# Sequence of Chromobox protein homolog 1 (Homo sapiens) (P83916 whole entry, looked up): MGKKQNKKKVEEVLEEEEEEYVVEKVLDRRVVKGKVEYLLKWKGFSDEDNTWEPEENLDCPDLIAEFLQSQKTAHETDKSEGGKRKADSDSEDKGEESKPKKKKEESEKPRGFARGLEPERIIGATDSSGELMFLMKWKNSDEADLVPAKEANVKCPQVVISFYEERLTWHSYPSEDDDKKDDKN
# In short: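 Compounds pinned into a preassembled complex of HP1-beta and trimethyl-K9 histone H3(1-18) biotin peptide (50 nM each; PBS pH 7.4, 0.01% Tween-20). After 30 min, bead-based AlphaScreen detection followed.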
# [2] = target: Methanococcus maripaludis chaperonin (MmCpn) (UniProt Q6LX38); assay: High-Throughput Screening for Modulators of Cytosolic Chaperonin Activity: MmCpn Primary Screen (AID 488978);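 also: 50 nM MmCpn enzyme hydrolysing 30 µM ATP at 37 °C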
# Sequence of Methanococcus maripaludis chaperonin (MmCpn) (Q6LX38 1-543): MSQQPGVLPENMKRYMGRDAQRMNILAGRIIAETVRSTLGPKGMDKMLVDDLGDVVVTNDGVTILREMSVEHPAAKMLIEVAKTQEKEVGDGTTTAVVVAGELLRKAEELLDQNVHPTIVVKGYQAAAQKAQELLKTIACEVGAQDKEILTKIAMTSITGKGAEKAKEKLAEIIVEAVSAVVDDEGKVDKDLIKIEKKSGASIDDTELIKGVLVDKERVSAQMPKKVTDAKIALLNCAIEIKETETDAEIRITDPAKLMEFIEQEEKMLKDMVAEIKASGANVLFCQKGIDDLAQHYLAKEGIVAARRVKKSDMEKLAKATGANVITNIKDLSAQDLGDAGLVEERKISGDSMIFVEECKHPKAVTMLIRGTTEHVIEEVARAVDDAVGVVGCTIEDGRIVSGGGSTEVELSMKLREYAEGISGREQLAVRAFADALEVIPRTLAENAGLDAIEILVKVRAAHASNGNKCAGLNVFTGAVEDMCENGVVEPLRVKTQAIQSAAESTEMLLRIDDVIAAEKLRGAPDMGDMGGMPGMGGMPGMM
# In short: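 MmCpn (50 nM final) was preincubated with compound 5 min at RT, then 30 uM ATP (final) was added and the reaction ran 10 min at 37C. ADP produced was detected by Transcreener HTRF (ex 320 nm; em 590/665 nm).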
# [3] = target: Transient receptor potential cation channel subfamily V member 1 (Homo sapiens) (UniProt Q8NER1); assay: HTS Assay for Compounds that Act as Enhancers of the Vanilloid Receptor 1 (AID 488979)
# Sequence of Transient receptor potential cation channel subfamily V member 1 (Homo sapiens) (Q8NER1 whole entry, looked up): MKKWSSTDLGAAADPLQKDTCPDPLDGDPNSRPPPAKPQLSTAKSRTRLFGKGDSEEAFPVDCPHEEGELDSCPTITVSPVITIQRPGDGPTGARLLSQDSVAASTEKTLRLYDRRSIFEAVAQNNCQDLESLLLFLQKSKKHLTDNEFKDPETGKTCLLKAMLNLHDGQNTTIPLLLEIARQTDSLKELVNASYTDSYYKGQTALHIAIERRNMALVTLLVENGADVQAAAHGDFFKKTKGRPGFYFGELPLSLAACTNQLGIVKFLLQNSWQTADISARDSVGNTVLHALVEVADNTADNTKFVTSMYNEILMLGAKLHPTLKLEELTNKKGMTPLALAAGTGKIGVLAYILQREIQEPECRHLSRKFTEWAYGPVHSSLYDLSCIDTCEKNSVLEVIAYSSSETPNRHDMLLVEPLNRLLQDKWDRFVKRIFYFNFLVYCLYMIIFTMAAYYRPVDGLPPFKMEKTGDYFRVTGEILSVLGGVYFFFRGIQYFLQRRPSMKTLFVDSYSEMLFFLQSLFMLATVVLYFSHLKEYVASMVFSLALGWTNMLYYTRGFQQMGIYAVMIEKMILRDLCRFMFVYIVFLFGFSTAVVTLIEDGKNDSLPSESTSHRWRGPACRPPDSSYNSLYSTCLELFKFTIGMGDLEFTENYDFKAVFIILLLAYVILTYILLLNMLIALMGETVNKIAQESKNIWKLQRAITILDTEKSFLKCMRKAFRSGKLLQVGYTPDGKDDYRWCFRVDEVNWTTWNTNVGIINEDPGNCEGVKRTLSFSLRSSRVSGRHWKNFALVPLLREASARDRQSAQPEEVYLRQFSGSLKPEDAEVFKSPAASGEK
# In short: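 TRPV1 cells loaded with Fluo-8 calcium dye; compound added and Ca2+ signal (ex 480/em 520 nm) followed 3 min, then capsaicin at EC20 added and read 2 more min to detect enhancement.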
# [4] = target: Thyrotropin receptor (Homo sapiens) (UniProt P16473); assay: qHTS Assay for Antagonists of the Thyroid Stimulating Hormone Receptor (AID 488980); also: series mostly up to about 58 µM
# Sequence of Thyrotropin receptor (Homo sapiens) (P16473 whole entry, looked up): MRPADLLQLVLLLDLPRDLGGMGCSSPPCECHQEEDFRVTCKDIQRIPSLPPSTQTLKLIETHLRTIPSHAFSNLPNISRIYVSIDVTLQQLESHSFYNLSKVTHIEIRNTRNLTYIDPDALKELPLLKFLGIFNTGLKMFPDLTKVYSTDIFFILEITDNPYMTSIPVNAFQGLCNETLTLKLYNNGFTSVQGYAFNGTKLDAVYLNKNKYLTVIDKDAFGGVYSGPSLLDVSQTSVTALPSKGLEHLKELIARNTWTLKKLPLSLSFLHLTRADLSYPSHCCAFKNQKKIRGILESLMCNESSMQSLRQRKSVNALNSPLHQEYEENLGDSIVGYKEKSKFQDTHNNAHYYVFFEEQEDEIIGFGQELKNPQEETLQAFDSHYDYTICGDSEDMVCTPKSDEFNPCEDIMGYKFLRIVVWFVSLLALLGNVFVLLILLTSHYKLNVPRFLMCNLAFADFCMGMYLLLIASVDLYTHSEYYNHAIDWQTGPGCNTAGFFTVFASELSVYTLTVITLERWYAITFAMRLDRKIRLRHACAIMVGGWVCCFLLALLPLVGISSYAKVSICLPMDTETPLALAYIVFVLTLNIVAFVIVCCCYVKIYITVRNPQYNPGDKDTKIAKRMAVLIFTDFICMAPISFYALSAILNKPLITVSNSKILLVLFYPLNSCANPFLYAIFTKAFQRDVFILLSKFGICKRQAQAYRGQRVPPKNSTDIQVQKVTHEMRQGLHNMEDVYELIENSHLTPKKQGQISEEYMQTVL
# In short: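 HEK293 cells transfected with human TSHR, suspended in HEPES-buffered HBSS with 70 uM RO 20-1724, were treated with compounds plus TSH at EC80 (4 nM final). cAMP was measured by competitive HTRF (cryptate anti-cAMP antibody, cAMP-d2 acceptor).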
# [5] = target: D(1A) dopamine receptor (Homo sapiens) (UniProt P21728); assay: HTS Assay for Allosteric Agonists of the Human D1 Dopamine Receptor: Primary Screen for Agonists (AID 488981)
# Sequence of D(1A) dopamine receptor (Homo sapiens) (P21728 whole entry, looked up): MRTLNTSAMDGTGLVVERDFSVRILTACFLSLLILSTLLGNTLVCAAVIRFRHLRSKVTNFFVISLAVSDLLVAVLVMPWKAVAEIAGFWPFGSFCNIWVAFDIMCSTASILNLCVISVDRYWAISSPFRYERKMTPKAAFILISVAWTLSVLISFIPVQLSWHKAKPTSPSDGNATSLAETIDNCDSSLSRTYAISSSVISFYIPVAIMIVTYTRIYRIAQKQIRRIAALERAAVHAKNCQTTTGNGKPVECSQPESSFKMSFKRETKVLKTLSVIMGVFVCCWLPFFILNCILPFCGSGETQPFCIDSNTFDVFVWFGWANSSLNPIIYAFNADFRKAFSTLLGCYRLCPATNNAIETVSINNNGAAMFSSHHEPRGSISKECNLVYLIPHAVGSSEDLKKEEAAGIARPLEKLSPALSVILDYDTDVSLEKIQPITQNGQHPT
# In short: (§1)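 Tetracycline-induced HEK293 Trex D1 cells with forced coupling to calcium, loaded with no-wash calcium dye; kinetic fluorescence read 180 s after compound addition for agonism, then a further 180 s after an EC20 dopamine challenge for potentiation.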
# [6] = target: D(1A) dopamine receptor (Homo sapiens) (UniProt P21728); assay: HTS Assay for Allosteric Agonists of the Human D1 Dopamine Receptor: Primary Screen for Potentiators (AID 488982)
# In short: as §1
# [7] = target: D(1A) dopamine receptor (Homo sapiens) (UniProt P21728); assay: HTS Assay for Allosteric Agonists of the Human D1 Dopamine Receptor: Primary Screen for Antagonists (AID 488983);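 also: calcium flux response to an EC80 dopamine challenge measured with no-wash dye; nearly all actives have a fitted effect of over 65% in size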; also: potency is read from the fitted curve at half-maximal effect
# In short: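 In this primary screen, compounds are applied to calcium-dye-loaded HEK293 T-REx cells with force-coupled D1 expression induced overnight at 30 C. An EC80 of dopamine follows the 180 s compound phase, and calcium is monitored for a further 180 s.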
# [8] = Validation screen for small molecules that induce genotoxicity in human embryonic kidney (HEK293T) cells expressing luciferase-tagged ELG1 (AID 493106)
# In short: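 In this validation screen, increased ELG1-luciferase signal flags compounds causing genetic stress. HEK293T reporter cells are treated 16 hr (37 °C, 5% CO2), developed with ONE-Glo for 30 min at room temperature, and imaged on a CCD-based reader.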
# [9] = target: ATPase family AAA domain-containing protein 5 (Homo sapiens) (UniProt Q96QE3); assay: Validation screen for small molecules that inhibit ELG1-dependent DNA repair in human embryonic kidney (HEK293T) cells expressing luciferase-tagged ELG1 (AID 493107);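 also: cells co-treated with the DNA-damaging agent 5-fluorouridine alongside compound; series mostly up to about 46 µM; inhibitors lower the ELG1-luciferase luminescence signal; nearly all actives have a fitted effect of over 70% in size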
# In short: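 Compounds reducing 5-fluorouridine-driven ELG1-luciferase signal in HEK293T cells were scored; exposure lasted 16 hr at 37 °C with luminescence detected via ONE-Glo.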
# [10] = target: Thyrotropin-releasing hormone receptor (Homo sapiens) (UniProt P34981); assay: qHTS for Small Molecule Agonists and Allosteric Enhancers of Human TRH Receptor: Validation Screen for Agonists (AID 493127;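 active = calcium activation more than 3 SD above the typical response in the agonist read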;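 also: intracellular calcium rise by fluo-8 fluorescence before TRH EC20 addition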); conditions: TRH receptor agonist cell assay; at 2 µM; stronger effect = higher value
# Sequence of Thyrotropin-releasing hormone receptor (Homo sapiens) (P34981 whole entry, looked up): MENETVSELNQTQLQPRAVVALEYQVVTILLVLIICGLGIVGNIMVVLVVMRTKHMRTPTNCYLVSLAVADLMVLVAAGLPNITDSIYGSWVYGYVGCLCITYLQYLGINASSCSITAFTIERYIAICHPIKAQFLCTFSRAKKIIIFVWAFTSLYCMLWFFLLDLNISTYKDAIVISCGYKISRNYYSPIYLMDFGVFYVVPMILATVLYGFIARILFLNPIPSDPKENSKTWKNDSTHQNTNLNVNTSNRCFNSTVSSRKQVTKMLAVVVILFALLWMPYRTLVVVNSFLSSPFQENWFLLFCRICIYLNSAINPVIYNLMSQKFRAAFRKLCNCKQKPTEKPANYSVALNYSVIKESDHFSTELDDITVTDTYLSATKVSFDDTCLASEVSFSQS
# In short: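 Kinetic fluorescence assay of agonist-induced calcium release: overnight-plated TRHR cells, room-temperature fluo-8 loading, baseline then compound addition with per-second reads.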
# [11] = qHTS for Inhibitors of Cell Surface uPA Generation: Validation Assay (AID 493164);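 also: RAW 264.7 macrophage cells exposed to compound for 18 h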
# In short: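 Compounds are titrated over seven points (2.45 nM–38.3 uM final) onto pre-plated RAW 264.7 cells and incubated for 18 h. Retained intracellular ATP, measured with ATP-Lite, indicates blocked lethal factor entry.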
# [12] = target: Galactokinase (Homo sapiens) (UniProt P51570); assay: qHTS Validation Assay for Inhibitors of Human Galactokinase (GALK) (AID 493189)
# Sequence of Galactokinase (Homo sapiens) (P51570 whole entry, looked up): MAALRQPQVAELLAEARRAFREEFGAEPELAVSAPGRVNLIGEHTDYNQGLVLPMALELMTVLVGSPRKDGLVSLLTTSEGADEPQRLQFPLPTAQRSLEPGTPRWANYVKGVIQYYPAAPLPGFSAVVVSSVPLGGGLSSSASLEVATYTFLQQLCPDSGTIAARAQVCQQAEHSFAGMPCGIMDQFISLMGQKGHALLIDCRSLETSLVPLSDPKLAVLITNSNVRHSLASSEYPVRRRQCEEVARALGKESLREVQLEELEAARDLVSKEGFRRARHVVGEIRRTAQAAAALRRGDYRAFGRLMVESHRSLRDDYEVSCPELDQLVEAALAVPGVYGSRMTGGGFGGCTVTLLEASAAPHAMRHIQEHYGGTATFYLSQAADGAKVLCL
# In short: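 GALK (5 nM) with 35 uM ATP and 100 uM galactose in HEPES pH8.0, MgCl2, NaCl, DTT, BSA; 1 h at room temperature. Residual ATP read by Kinase-Glo Plus luminescence after 10 min.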
# [13] = Validation screen for small molecules that induce DNA re-replication in SW480 colon adenocarcinoma cells (AID 504364)
# In short: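 Hoechst-stained SW480 nuclei, imaged at 405 nm excitation after 48 hr compound exposure, were counted for elevated DNA content as the re-replication signal.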
# [14] = target: Peptidyl-prolyl cis-trans isomerase NIMA-interacting 1 (Homo sapiens) (UniProt Q13526); assay: qHTS Validation Assay to Find Inhibitors of Pin1 (AID 504536; active = well fitted inhibition curve with a large enough effect in the polarisation, with a control signal flat, not every such curve was filed as active; the % refers to the polarisation)
# Sequence of Peptidyl-prolyl cis-trans isomerase NIMA-interacting 1 (Homo sapiens) (Q13526 whole entry, looked up): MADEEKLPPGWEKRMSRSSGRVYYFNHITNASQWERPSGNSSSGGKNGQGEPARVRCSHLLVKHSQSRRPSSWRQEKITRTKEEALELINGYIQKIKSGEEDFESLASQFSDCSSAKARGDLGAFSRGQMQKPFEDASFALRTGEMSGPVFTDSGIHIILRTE
# In short: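 Fluorescence polarization competition: compounds (titration) displace HiFluor-488-labeled Pin1-1b peptide from Pin1 (0.3 uM final) in pH 7.5 HEPES buffer with DTT, 10 min at room temperature; %Activity normalized to no-enzyme wells, curves fitted.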
# [15] = target: Phosphoglycerate kinase, glycosomal (Trypanosoma brucei brucei) (UniProt P07378); assay: qHTS Validation Assay to Find Inhibitors of Phosphoglycerate Kinase (AID 504547)
# Sequence of Phosphoglycerate kinase, glycosomal (Trypanosoma brucei brucei) (P07378 whole entry, looked up): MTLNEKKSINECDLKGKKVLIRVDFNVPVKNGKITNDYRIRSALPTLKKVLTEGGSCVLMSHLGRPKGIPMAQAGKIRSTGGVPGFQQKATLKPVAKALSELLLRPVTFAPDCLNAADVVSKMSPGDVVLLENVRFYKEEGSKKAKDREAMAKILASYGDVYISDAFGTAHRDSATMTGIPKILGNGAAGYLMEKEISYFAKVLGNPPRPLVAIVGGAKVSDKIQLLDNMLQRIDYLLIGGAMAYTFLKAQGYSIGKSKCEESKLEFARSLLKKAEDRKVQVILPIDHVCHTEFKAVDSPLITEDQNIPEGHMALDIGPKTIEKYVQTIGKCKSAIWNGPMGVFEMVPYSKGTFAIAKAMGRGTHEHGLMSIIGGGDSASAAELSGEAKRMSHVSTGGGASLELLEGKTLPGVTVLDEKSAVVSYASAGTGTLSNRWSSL
# In short: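 Compounds are pinned into the substrate/PGK mixture, and GAPDH (100nM final) is added to start the reaction by producing 1,3-BPG. After 60 minutes at room temperature, Kinase-Glo Plus is added and luminescence is measured 10 minutes later.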
# [16] = target: phosphoglycerate mutase (Leishmania major) (UniProt Q4Q090); assay: qHTS Validation Assay to Find Inhibitors of Phosphoglycerate Mutase (AID 504548); also: series mostly up to about 58 µM
# In short: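 Lm PGAM 1.25nM final; 100 mM TEA pH 7.6, 5 mM MgCl2, 0.01% Tween-20; 45 min RT; Kinase-GloPlus, 10 min; end-point luminescence. Enzyme-free wells as negative controls.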
# [17] = target: Ubiquitin carboxyl-terminal hydrolase 1 (Homo sapiens) (UniProt O94782); assay: Inhibitors of USP1/UAF1: Pilot qHTS (AID 504865);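 also: rhodamine fluorescence freed from ubiquitin-rhodamine substrate followed over time; top concentration of the series differs between compounds; nearly all actives have a fitted effect of over 35% in size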
# Sequence of Ubiquitin carboxyl-terminal hydrolase 1 (Homo sapiens) (O94782 whole entry, looked up): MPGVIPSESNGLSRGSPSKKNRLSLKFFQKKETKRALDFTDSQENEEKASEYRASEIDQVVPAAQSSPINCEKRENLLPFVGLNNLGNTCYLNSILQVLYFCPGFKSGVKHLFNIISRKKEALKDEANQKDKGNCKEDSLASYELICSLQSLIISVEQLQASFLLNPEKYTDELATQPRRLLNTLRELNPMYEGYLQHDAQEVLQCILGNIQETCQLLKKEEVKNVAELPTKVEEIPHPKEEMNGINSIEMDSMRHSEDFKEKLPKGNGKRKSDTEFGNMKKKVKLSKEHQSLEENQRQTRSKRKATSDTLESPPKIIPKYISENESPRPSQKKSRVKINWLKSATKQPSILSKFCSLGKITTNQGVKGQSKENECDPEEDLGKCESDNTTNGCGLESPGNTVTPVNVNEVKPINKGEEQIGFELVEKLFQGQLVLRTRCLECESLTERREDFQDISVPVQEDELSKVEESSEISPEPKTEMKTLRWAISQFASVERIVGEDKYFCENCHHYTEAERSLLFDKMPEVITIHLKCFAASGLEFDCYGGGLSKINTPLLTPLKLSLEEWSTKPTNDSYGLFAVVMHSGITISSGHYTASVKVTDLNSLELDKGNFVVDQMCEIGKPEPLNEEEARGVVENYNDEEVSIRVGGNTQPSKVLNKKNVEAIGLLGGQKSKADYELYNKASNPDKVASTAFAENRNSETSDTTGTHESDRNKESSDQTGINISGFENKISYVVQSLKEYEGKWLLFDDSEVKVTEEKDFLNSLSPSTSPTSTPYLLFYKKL
# In short: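 USP1/UAF1 complex (1nM) preincubated with compound 15 min at room temperature, then Ub-Rho substrate (150nM final) added. Fluorescence read kinetically at 480/540 nm, 6 reads every 60 seconds. Buffer: 50mM HEPES pH 7.8, 0.5mM EDTA, 0.1 mg/ml BSA, 1mM TCEP, 0.01% Tween-20.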
# [18] = target: M-phase phosphoprotein 8 (Homo sapiens) (UniProt Q99549); assay: qHTS Validation Assay for Inhibitors for MPP8 Chromodomain Interactions with Methylated Histone Tails (AID 488949);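 also: AlphaScreen signal from MPP8 chromodomain bound to biotinylated H3K9me3 peptide; top concentration of the series differs between compounds; nearly all actives have a fitted effect of over 55% in size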
# In short: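 MPP8 (50 nM) was preincubated with biotinylated H3(1-18)K9me3 peptide (50 nM) in PBS pH 7.4, 0.01% Tween-20 for 30 min at room temperature, then with compounds for 30 min; binding was detected by AlphaScreen.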
# [19] = Nrf2 qHTS screen for inhibitors: Validation (AID 493153; active = well fitted inhibition curve with a large enough effect in the main read-out, with a control signal flat, not every such curve was filed as active); conditions: Potency: luciferase luminescence; viability change: measured here: cytotoxicity max response
# In short: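 In this counterscreened reporter format, each well gives two signals: CellTiter-Fluor fluorescence for cytotoxicity and ARE-luciferase luminescence for Nrf2 function. A549 ARE_Fluc cells in 5% FBS OPTI-MEM were exposed to compound titrations for 18-24 h.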
# [20] = target: ATP-dependent 6-phosphofructokinase (Trypanosoma brucei brucei) (UniProt O15648); assay: qHTS Assay to Find Inhibitors of T. brucei phosphofructokinase: hit validation (AID 492961); also: series mostly up to about 51 µM
# In short: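 Luminescence from ADP-Glo reports ADP generated as T. brucei PFK (1.25 nM) phosphorylates 0.5 mM fructose-6-phosphate using 0.1 mM ATP. Reactions ran 45 min at room temperature, pH 8.0.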
smiles,measurement,setting,value
CN=C(NC#N)NCCSCc1nc[nH]c1C,Potency,[1],inactive
same,outcome,[2],inactive
same,outcome,[3],inactive
same,outcome,[4],inactive
same,Potency,[5],inactive
same,Potency,[6],inactive
same,Potency,[7],inactive
same,Potency,[8],inactive
same,Potency,[9],inactive
same,activation,[10],1.12% (inactive)
same,outcome,[11],inactive
same,outcome,[12],inactive
same,outcome,[13],inactive
same,outcome,[14],inactive
same,outcome,[15],inactive
same,outcome,[16],inactive
same,Potency,[17],inactive
CCCN1C[C@H](CSC)C[C@@H]2c3cccc4[nH]cc(c34)C[C@H]21,Potency,[18],inactive
same,outcome,[2],inactive
same,outcome,[3],inactive
same,outcome,[4],inactive
same,Potency,[5],inactive
same,Potency,[6],inactive
same,Potency,[8],inactive
same,Potency,[9],inactive
same,activation,[10],1.44% (inactive)
same,Potency,[19],inactive
same,viability change,[19],2.56%
same,outcome,[11],inactive
same,outcome,[12],inactive
same,outcome,[13],inactive
same,outcome,[14],inactive
same,outcome,[15],inactive
same,outcome,[16],inactive
same,Potency,[17],inactive
CN/C(=C\[N+](=O)[O-])NCCSCc1ccc(CN(C)C)o1,outcome,[2],inactive
same,outcome,[3],inactive
same,outcome,[4],inactive
same,Potency,[5],inactive
same,Potency,[6],inactive
same,Potency,[7],inactive
same,Potency,[8],inactive
same,Potency,[9],inactive
same,activation,[10],0.938% (inactive)
same,Potency,[19],inactive
same,viability change,[19],4.46%
same,outcome,[11],inactive
same,outcome,[12],inactive
same,outcome,[13],inactive
same,outcome,[14],inactive
same,outcome,[15],inactive
same,outcome,[16],inactive
same,Potency,[17],inactive
CCCNC(C)C(=O)Nc1ccccc1C (stereo not given),Potency,[18],inactive
same,outcome,[2],inactive
same,outcome,[3],inactive
same,outcome,[4],inactive
same,Potency,[6],inactive
same,Potency,[7],inactive
same,Potency,[8],inactive
same,Potency,[9],inactive
same,activation,[10],1.5% (inactive)
same,Potency,[19],inactive
same,viability change,[19],-6.89%
same,outcome,[11],inactive
same,outcome,[12],inactive
same,outcome,[13],inactive
same,outcome,[14],inactive
same,outcome,[15],inactive
same,outcome,[16],inactive
same,Potency,[17],inactive
C[C@H](CS)C(=O)N1CCC[C@H]1C(=O)O,Potency,[18],inactive
same,outcome,[2],inactive
same,outcome,[4],inactive
same,Potency,[5],inactive
same,Potency,[6],inactive
same,Potency,[7],inactive
same,outcome,[20],inactive
same,Potency,[8],inactive
same,Potency,[9],inactive
same,activation,[10],-0.375% (inactive)
same,Potency,[19],inactive
same,viability change,[19],0.828%
same,outcome,[11],inactive
same,outcome,[13],inactive
same,outcome,[14],inactive
same,outcome,[15],inactive
same,outcome,[16],inactive
O=C1CC2(CCCC2)CC(=O)N1CCCCN1CCN(c2ncccn2)CC1,Potency,[18],inactive
same,outcome,[2],inactive
same,outcome,[3],inactive
same,outcome,[4],inactive
same,Potency,[7],inactive
same,Potency,[9],inactive
same,activation,[10],0.688% (inactive)
same,outcome,[11],inactive
same,outcome,[12],inactive
same,outcome,[13],inactive
same,outcome,[14],inactive
same,outcome,[15],inactive
same,outcome,[16],inactive
same,Potency,[17],inactive
CCCCOCCOCCOCc1cc2c(cc1CCC)OCO2,outcome,[20],inactive
same,Potency,[17],inactive
NC(=Nc1ccccc1)Nc1ccccc1,outcome,[20],inactive
same,Potency,[17],inactive
CN(C)[C@@H]1C(=O)C(C(N)=O)=C(O)[C@@]2(O)C(=O)C3=C(O)c4c(O)ccc(Cl)c4[C@@H](O)[C@H]3C[C@@H]12,outcome,[2],inactive
same,Potency,[5],inactive
same,Potency,[6],inactive
same,Potency,[7],inactive
same,Potency,[8],inactive
same,Potency,[9],inactive
same,Potency,[19],inactive
same,viability change,[19],4.27%
same,outcome,[11],inactive
same,outcome,[15],inactive
same,outcome,[16],inactive
same,Potency,[17],inactive
Cc1scc2c1N(C(=O)CN1CCN(C)CC1)c1ccccc1NC2=O,Potency,[18],inactive
same,outcome,[2],inactive
same,outcome,[3],inactive
same,outcome,[4],inactive
same,Potency,[5],inactive
same,Potency,[7],inactive
same,Potency,[8],inactive
same,Potency,[9],inactive
same,activation,[10],0.5% (inactive)
same,outcome,[11],inactive
same,outcome,[12],inactive
same,outcome,[13],inactive
same,outcome,[14],inactive
same,outcome,[15],inactive
same,outcome,[16],inactive
same,Potency,[17],inactive
COc1ccc2c(c1OC)C(=O)O[C@@H]2[C@H]1c2c(cc3c(c2OC)OCO3)CCN1C,Potency,[18],inactive
same,outcome,[2],inactive
same,Potency,[5],inactive
same,Potency,[6],inactive
same,Potency,[7],inactive
same,Potency,[8],inactive
same,Potency,[9],inactive
same,outcome,[11],inactive
same,outcome,[14],inactive
same,outcome,[15],inactive
same,outcome,[16],inactive
same,Potency,[17],inactive
c1cc(CN2CCCCC2)cc(OCCCNc2nc3ccccc3s2)c1,Potency,[18],inactive
same,outcome,[2],inactive
same,outcome,[4],inactive
same,Potency,[5],inactive
same,Potency,[6],inactive
same,outcome,[20],inactive
same,Potency,[9],inactive
same,Potency,[19],inactive
same,viability change,[19],-17%
same,outcome,[11],inactive
same,outcome,[12],inactive
same,outcome,[14],inactive
same,outcome,[15],inactive
same,outcome,[16],inactive
same,Potency,[17],inactive
CN(C)CCCN1c2ccccc2Sc2ccc(C(F)(F)F)cc21,Potency,[18],inactive
same,outcome,[2],inactive
same,outcome,[4],inactive
same,Potency,[6],inactive
same,Potency,[7],1260 nM (active)
same,outcome,[20],inactive
same,outcome,[12],inactive
same,outcome,[14],inactive
same,outcome,[15],inactive
same,outcome,[16],inactive
CCC(=O)c1ccc2c(c1)N(CCCN(C)C)c1ccccc1S2,Potency,[18],inactive
same,outcome,[2],inactive
same,Potency,[5],inactive
same,Potency,[6],inactive
same,Potency,[7],891 nM (active)
same,Potency,[9],inactive
same,activation,[10],1.56% (inactive)
same,outcome,[11],inactive
same,outcome,[12],inactive
same,outcome,[13],inactive
same,outcome,[14],inactive
same,outcome,[15],inactive
same,outcome,[16],inactive
same,Potency,[17],inactive
